The values that follow come from PubChem BioAssay (Tox21).

Several values for one entry are separate records, joined by “and”; a condition that tells them apart may be missing. Identical values can stand only once. Records with an inconclusive call do not appear. Entries that show only a call come without a potency. Activity calls are given as the source filed them. Calls come from the whole dose curve; as a rule, active = well fitted cell-killing curve with a large enough effect in the repeat runs; inconclusive = weak or mixed curves, or effect the other way; inactive = no such curve, though single readings can be large or run the other way.
Potency is the fitted concentration of half-maximal effect.

A short description of the assay: qHTS assay to identify small molecule antagonists of the vitamin D receptor (VDR) signaling pathway - cell viability counter screen (AID 743225). Note: nearly all actives have a fitted effect of over 50% in size. Conditions: VDR-bla HEK293T viability, CellTiter-Glo luminescence, 16 h; series mostly up to 61 µM. The text has this: U.S. Tox21 Program National Center for Advancing Translational Sciences [NCATS] NIH Chemical Genomics Center [NCGC] U.S. Environmental Protection Agency [EPA] National Institutes of Environmental Health Sciences [NIEHS] National Toxicology Program [NTP] U.S. Food and Drug Administration [FDA] Tox21 Assay Overview: The vitamin D receptor (VDR), a member of nuclear hormone receptor superfamily, plays a critical role in calcium homeostasis and bone metabolism. It is also involved in cell differentiation and growth, and thrombogenicity. To identify the compounds that inhibit VDR signaling, the VDR-UAS-bla HEK 293T cell line (Invitrogen, Carlsbad, CA, USA) containing a beta-lactamase reporter gene under the control of an upstream activator sequence (UAS) was used to screen the Tox21 10K compound library. The cytotoxicity of the Tox21 compound library against the VDR-bla cell line was tested in parallel by measuring the cell viability using CellTiter-Glo assay (Promega, Madison, WI) in the same wells.
Tox21 Assay Protocol Summary: VDR-bla cells were dispensed at 2,000 cells/5 uL of assay medium per well into black wall/clear-bottom 1536-well plates using a Multidrop Combi (Thermo Fisher Scientific, Waltham, MA) dispenser. After the assay plates were incubated at a 37C and 5% CO2 for 4 h, 23 nL of compounds dissolved in DMSO, positive controls or DMSO only was transferred to the assay plate by a Pintool station (Kalypsys, San Diego, CA), followed by addition of 1 uL of 1-alpha, 25-Dihydroxy Vitamin D3 (3 nM, final concentration in the wells) using a Bioraptr Flying Reagent Dispenser (FRD) workstation (Beckman Coulter, Indianapolis, IN). The plates were incubated at 37C and 5% CO2 for 16 h, and then 1 uL of LiveBLAzerTM B/G FRET substrate was added using a Bioraptr FRD. The plates were incubated at room temperature for 2 h and fluorescence intensity was measured by an Envision plate reader (PerkinElmer, Shelton, CT). For cell viability readout that measures cytotoxicity, 3 ul/well of CellTiter-Glo reagent was added into the assay plates using a Bioraptr FRD. After 30 min incubation at room temperature, the luminescence intensity in the plates was measured using a ViewLux plate reader (PerkinElmer).
`Cc1ccc2c(C)cccc2c1`: the Potency entry is “inactive”.
On to `C[N+]1(CCC(C(N)=O)(c2ccccc2)c2ccccc2)CCCCC1`, for which the Potency entry was “inactive”.
`CC(CC(C(N)=O)(c1ccccc1)c1ccccc1)N(C)C` (stereo not given): the Potency result is “inactive”.
With `O=C(O)COc1cc(Cl)c(Cl)cc1Cl`, the Potency result is “inactive”.
With `Clc1ccc(Cl)c(Cl)c1` the entry was “inactive”; with `O=[N+]([O-])c1cc(Cl)c(Cl)cc1Cl`, “inactive”; with `C=CC(=O)NC(C)(C)CC(C)=O`, “inactive”.
For the compound `COc1cc(C[C@@H](C)N)c(OC)cc1Br`, the Potency result was “inactive”.
The entry for `CC(C)(C)c1ccc(CCOc2ncnc3ccccc23)cc1` is “inactive”; for `CC1(C)[C@H](C(=O)O[C@H](C#N)c2cccc(Oc3ccccc3)c2)[C@@H]1C=C(Br)Br` it is “inactive”.
As to `CC(C)(C)CC(C)(C)c1ccc(O)cc1`, the Potency was 17.4 µM (active).
With `COC1=CC(=O)O[C@@H](/C=C/c2ccc3c(c2)OCO3)C1` the entry was “inactive”.
Turning to `CCCC[P+](CC)(CCCC)CCCC` (tested in a mixture with another compound), the Potency entry was “inactive”.
For the compound `CN(C)N`, the Potency entry is “inactive”.
Consider `C[C@H]1O[C@H](OC2[C@@H](O)[C@@H](O)C(O)[C@H](O)[C@H]2O)[C@@H](N)C[C@@H]1N=C(N)C(=O)O` (stereo not given in full), for which the Potency result was “inactive”.
The entry for `CN1C(=O)CN=C(c2ccccc2)c2cc([N+](=O)[O-])ccc21` is “inactive”; for `CN1C[C@H](C(=O)N[C@]2(C)O[C@@]3(O)[C@@H]4CCCN4C(=O)[C@H](Cc4ccccc4)N3C2=O)C=C2c3cccc4[nH]cc(c34)C[C@H]21` it is “inactive”; for `CCCN(CCC)c1c([N+](=O)[O-])cc(C(C)C)cc1[N+](=O)[O-]` it is “inactive”.
As for `O=C=NC1CCCCC1`, the Potency result is “inactive”.
Turning to `CCc1cnc(C2=NC(C)(C(C)C)C(=O)N2)c(C(=O)O)c1` (stereo not given), the Potency entry was “inactive”.
For `Nc1ccc2c(c1)Cc1ccccc1-2`, the Potency entry was “inactive”.
Regarding `CN(C)C(=O)Nc1cccc(OC(=O)NC(C)(C)C)c1`, the Potency result was “inactive”.
For `Cc1nnc(-c2ccccc2)c(=O)n1N`, the Potency entry is “inactive”.
The entry for `CCCN(CCOc1c(Cl)cc(Cl)cc1Cl)C(=O)n1ccnc1` is “inactive”; for `O=CC=O` it is “inactive”.
With `C=CCSSCC=C`, the Potency entry is “inactive”.
Regarding `NC(=O)CF`, the Potency result is “inactive”.
Take `CC[N+]1(CCOC(=O)C(O)(c2ccccc2)c2ccccc2)CCCCC1`: the Potency entry was “inactive”.
Regarding `C[C@H]1[C@@H]2Cc3ccc(O)cc3[C@@]1(C)CCN2C`, the Potency entry was “inactive”.
Consider `COc1cc(CC(C)N)c(OC)cc1Br` (stereo not given), for which the Potency result is “inactive”.
As to `O=C(NCNC(=O)NC1C(=O)NC(=O)N1CO)NC1C(=O)NC(=O)N1CO` (stereo not given), the Potency entry is “inactive”.
With `O=C([O-])c1ccccn1.O=C([O-])c1ccccn1.O=C([O-])c1ccccn1.[Cr+3]` the entry was “inactive”.
With `C[C@H](N)[C@H](O)c1ccc(O)c(O)c1`, the Potency entry is “inactive”.
On to `C=CCN1C[C@H](C)N([C@H](c2ccc(C(=O)N(CC)CC)cc2)c2cccc(OC)c2)C[C@H]1C`, for which the Potency result was “inactive”.
With `C[CH2][Hg][S]c1ccccc1C(=O)O` the figure was 3.47 µM (active) and 4.25 µM (active).
The entry for `CCOc1cccc(C2(N3CCN(c4ccccc4)CC3)CCC(C)CC2)c1` (stereo not given) is “inactive”.
Regarding `CCCCC(CC)COC(=O)c1c(Br)c(Br)c(Br)c(Br)c1C(=O)OCC(CC)CCCC` (stereo not given), the Potency entry was “inactive”.
In the case of `CC(C)(c1ccccc1)c1cc(-n2nc3ccccc3n2)c(O)c(C(C)(C)c2ccccc2)c1`, the Potency result is “inactive”.
The entry for `CC(C)(C)OOC(C)(C)CCC(C)(C)OOC(C)(C)C` is “inactive”; for `C=CC(C)(CCC=C(C)C)OC(=O)c1ccccc1N` (stereo not given) it is “inactive”.
